In PubChem BioAssay (EPA / NIEHS):
Records with an inconclusive call do not appear. Activity calls are given as the source filed them. The calls were made as follows, unless noted: active = hit-call score of the fitted dose curve at least 0.9, where 1 is the maximum; inactive = score below 0.9.

Assays:
[1] = read-out: Macrophage colony-stimulating factor (MCSF), CSF1 (gene 1435); assay: BSK_LPS_MCSF: BioMAP Diversity Plus: LPS Assay for Macrophage colony-stimulating factor (MCSF) Biomarker Activity (AID 2283083); conditions: primary human HUVEC with PBMC; actives raise or lower the signal
Procedure, shortened: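 Compound is added to a human vascular primary co-culture of umbilical vein endothelium and blood mononuclear cells. After 24 h, M-CSF is quantified by ELISA. Signal changes are fitted in both directions against DMSO.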

[2] = read-out: Tissue Factor, F3 (gene 2152); assay: BSK_LPS_TissueFactor: BioMAP Diversity Plus: LPS Assay for Tissue Factor Biomarker Activity (AID 2283084); conditions: primary human HUVEC with PBMC; actives raise or lower the signal
Procedure, shortened: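 In this co-culture system of umbilical vein endothelium with PBMC, stimulated with LPS, cell-surface CD142 is detected by ELISA at 24 h. Endpoint values derive from bidirectional fitting, DMSO serving as baseline.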

[3] = read-out: Tumor necrosis factor (Homo sapiens) (UniProt P01375); assay: BSK_LPS_TNFa: BioMAP Diversity Plus: LPS Assay for Tumour Necrosis Factor alpha (TNFa) Biomarker Activity (AID 2283085); conditions: primary human HUVEC with PBMC; actives raise or lower the signal;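 as to AC50: TNFa protein level quantified by ELISA in the co-culture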
Procedure, shortened: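 Read-out is ELISA of TNFa in primary human endothelial cell–PBMC co-cultures at 24 h after compound. Activity in either direction was fitted against DMSO.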

[4] = read-out: Vascular cell adhesion molecule 1 (VCAM1), VCAM1 (gene 7412); assay: BSK_LPS_VCAM1: BioMAP Diversity Plus: LPS Assay for Vascular cell adhesion molecule 1 (VCAM1) Biomarker Activity (AID 2283086); conditions: primary human HUVEC with PBMC; actives raise or lower the signal
Procedure, shortened: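 HUVEC + PBMC co-culture, LPS system; compound 24 h; VCAM-1 by ELISA; bidirectional fit vs DMSO control; parallel SRB (0.1%, TCA-fixed, 560 nm) for cytotoxicity.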

CD38, CD38 (gene 952) = assay: BSK_SAg_CD38: BioMAP Diversity Plus: SAg Assay for CD38 Biomarker Activity (AID 2283087); conditions: primary human HUVEC with PBMC; actives raise or lower the signal
Procedure, shortened: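 Human HUVEC plus PBMC co-culture stimulated with superantigen; CD38 measured by ELISA 24 h after chemical dosing. Fluorescence read-out, bidirectional fit against DMSO; cytotoxicity tracked in parallel by SRB and Alamar Blue.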

CD40, CD40 (gene 958) = assay: BSK_SAg_CD40: BioMAP Diversity Plus: SAg Assay for CD40 Biomarker Activity (AID 2283088); conditions: primary human HUVEC with PBMC; actives raise or lower the signal
Procedure, shortened: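 Fluorescence ELISA read-out of CD40 from umbilical vein endothelium plus peripheral blood mononuclear cells, sampled 24 h after dosing. Values come from bidirectional curve fitting with DMSO as baseline.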

CD69, CD69 (gene 969) = assay: BSK_SAg_CD69: BioMAP Diversity Plus: SAg Assay for CD69 Biomarker Activity (AID 2283089); conditions: primary human HUVEC with PBMC; actives raise or lower the signal;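 as to AC50: cell surface CD69 protein quantified by ELISA with fluorescence detection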
Procedure, shortened: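 HUVEC co-cultured with PBMC were dosed with chemical, and CD69 was measured by ELISA with fluorescence read-out 24 h later. Bidirectional curve fitting used DMSO as negative control and activity baseline.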

[5] = read-out: E-selectin (Homo sapiens) (UniProt P16581); assay: BSK_SAg_Eselectin: BioMAP Diversity Plus: SAg Assay for Eselectin Biomarker Activity (AID 2283091); conditions: primary human HUVEC with PBMC; actives raise or lower the signal
Procedure, shortened: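 Primary human endothelial cells and peripheral blood mononuclear cells were co-cultured and exposed to chemical for 24 hours. E-selectin levels were then quantified by ELISA, with bidirectional curve fitting normalised to DMSO controls.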

[6] = read-out: Monokine induced gamma interferon (MIG), CXCL9 (gene 4283); assay: BSK_SAg_MIG: BioMAP Diversity Plus: SAg Assay for Monokine induced gamma interferon (MIG) Biomarker Activity (AID 2283092); conditions: primary human HUVEC with PBMC; actives raise or lower the signal
Procedure, shortened: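 HUVEC plus human PBMC co-culture, chemicals dosed and MIG (CXCL9) quantified by ELISA at 24 h. Bidirectional curve fitting against DMSO as negative control and baseline, so both gain and loss of signal count as activity.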

[7] = BSK_SAg_PBMCCytotoxicity: PBMC Cytotoxicity Assessment in the BioMAP Diversity Plus: SAg Assay (AID 2283093); conditions: primary human HUVEC with PBMC;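 also: PBMC viability measured as Alamar Blue reduction fluorescence at 546/580 nm; fitted both ways against DMSO so a hit may be loss or gain of signal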;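 as to AC50: PBMC superantigen activated with SEB plus TSST-1 one hour after compound addition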
Procedure, shortened: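 Compound added to 75,000 PBMC/well for 1 h; SEB and TSST-1 then added at 20 ng/mL final each; 90 h incubation; Alamar Blue 6 h; read 546/580 nm ex/em. Activity fitted bidirectionally relative to DMSO baseline.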

[8] = read-out: Interleukin-8 (IL8), CXCL8 (gene 3576); assay: BSK_SAg_IL8: BioMAP Diversity Plus: SAg Assay for Interleukin-8 (IL8) Biomarker Activity (AID 2283094); conditions: primary human HUVEC with PBMC; actives raise or lower the signal
Procedure, shortened: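 ELISA read-out of IL-8 in a primary human vascular co-culture (umbilical vein endothelium plus PBMC), taken 24 h after compound addition. Values derive from bidirectional fits against DMSO negative controls.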

[9] = BSK_SAg_Proliferation: Cell Proliferation Assessment in the BioMAP Diversity Plus: SAg Assay (AID 2283095); conditions: primary human HUVEC with PBMC;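 also: relative cell number as total protein by SRB absorbance in sub-confluent culture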
Procedure, shortened: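 Cells (endothelium plus PBMC, human primary) were dosed with chemical, cultured 96 h, fixed in 10% TCA and stained with 0.1% SRB. Absorbance at 560 nm gave relative protein, fitted bidirectionally relative to DMSO.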

[10] = BSK_SAg_SRB: Viability Assessment in the BioMAP Diversity Plus: SAg Assay (AID 2283096); conditions: primary human HUVEC with PBMC;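 also: cells read one day after compound addition; hits may be either gain or loss of signal compared with DMSO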
Procedure, shortened: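 Total protein by sulforhodamine B staining, 24 h after dosing, in HUVEC–PBMC co-culture; DMSO-referenced bidirectional fitting.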

[11] = molecular target: human CYP2A6, CYP2A6 (gene 1548) (UniProt P11509); assay: NVS_ADME_hCYP2A6: NovaScreen (NVS) CYP450-related Enzyme Activity (ADME) Assay for human CYP2A6 (AID 2283099; active = hit-call score of the fitted dose curve at least 0.9, where 1 is the maximum)
Sequence of human CYP2A6, CYP2A6 (gene 1548) (P11509 whole entry, looked up): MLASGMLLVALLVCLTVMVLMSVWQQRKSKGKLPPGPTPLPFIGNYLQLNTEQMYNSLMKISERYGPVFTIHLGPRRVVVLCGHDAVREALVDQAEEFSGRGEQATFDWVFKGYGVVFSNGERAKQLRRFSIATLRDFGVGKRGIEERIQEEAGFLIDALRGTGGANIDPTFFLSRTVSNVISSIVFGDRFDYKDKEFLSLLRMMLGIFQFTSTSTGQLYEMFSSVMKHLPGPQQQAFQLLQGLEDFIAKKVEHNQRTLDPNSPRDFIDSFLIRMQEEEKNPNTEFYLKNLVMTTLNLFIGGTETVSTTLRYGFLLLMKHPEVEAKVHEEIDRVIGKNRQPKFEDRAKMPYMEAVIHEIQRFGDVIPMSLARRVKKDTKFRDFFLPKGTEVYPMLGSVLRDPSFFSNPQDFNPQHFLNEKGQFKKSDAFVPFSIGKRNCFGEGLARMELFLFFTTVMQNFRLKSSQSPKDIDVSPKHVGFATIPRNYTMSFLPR
Procedure, shortened: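 Recombinant human CYP2A6 from insect cells was incubated with chemical for 0.5 h and activity read by fluorescence. Single-concentration duplicates at 10 uM preceded concentration-response testing to 20 uM, with activity referenced to acetonitrile.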

[12] = molecular target: human CYP19A1, CYP19A1 (gene 1588) (UniProt P11511); assay: NVS_ADME_hCYP19A1: NovaScreen (NVS) CYP450-related Enzyme Activity (ADME) Assay for human CYP19A1 (AID 2283098; active = hit-call score of the fitted dose curve at least 0.9, where 1 is the maximum)
Sequence of human CYP19A1, CYP19A1 (gene 1588) (P11511 whole entry, looked up): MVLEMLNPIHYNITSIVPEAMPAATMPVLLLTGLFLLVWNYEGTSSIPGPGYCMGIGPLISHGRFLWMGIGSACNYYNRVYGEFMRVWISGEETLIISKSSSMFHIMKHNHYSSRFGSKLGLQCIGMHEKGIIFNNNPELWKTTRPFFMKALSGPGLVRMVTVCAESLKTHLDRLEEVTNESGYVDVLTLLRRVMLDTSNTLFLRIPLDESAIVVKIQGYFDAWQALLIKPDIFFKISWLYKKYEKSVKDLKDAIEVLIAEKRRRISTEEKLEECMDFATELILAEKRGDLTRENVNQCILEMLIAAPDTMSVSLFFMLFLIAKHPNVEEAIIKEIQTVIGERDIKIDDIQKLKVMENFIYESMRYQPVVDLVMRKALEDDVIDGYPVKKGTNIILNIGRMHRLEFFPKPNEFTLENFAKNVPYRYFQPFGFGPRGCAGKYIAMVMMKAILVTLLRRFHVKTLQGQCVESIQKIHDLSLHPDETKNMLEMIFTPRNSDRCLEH
Procedure, shortened: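 Biochem, cell-free; recombinant enzyme + specific substrate; fluorescence intensity at 0.5 h post-dose; 10 uM duplicate primary, conc. series for actives; acetonitrile = negative control/baseline; positive and negative controls on every plate.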

[13] = molecular target: human CYP2D6, CYP2D6 (gene 1565) (UniProt P10635); assay: NVS_ADME_hCYP2D6: NovaScreen (NVS) CYP450-related Enzyme Activity (ADME) Assay for human CYP2D6 (AID 2283107; active = hit-call score of the fitted dose curve at least 0.9, where 1 is the maximum)
Sequence of human CYP2D6, CYP2D6 (gene 1565) (P10635 whole entry, looked up): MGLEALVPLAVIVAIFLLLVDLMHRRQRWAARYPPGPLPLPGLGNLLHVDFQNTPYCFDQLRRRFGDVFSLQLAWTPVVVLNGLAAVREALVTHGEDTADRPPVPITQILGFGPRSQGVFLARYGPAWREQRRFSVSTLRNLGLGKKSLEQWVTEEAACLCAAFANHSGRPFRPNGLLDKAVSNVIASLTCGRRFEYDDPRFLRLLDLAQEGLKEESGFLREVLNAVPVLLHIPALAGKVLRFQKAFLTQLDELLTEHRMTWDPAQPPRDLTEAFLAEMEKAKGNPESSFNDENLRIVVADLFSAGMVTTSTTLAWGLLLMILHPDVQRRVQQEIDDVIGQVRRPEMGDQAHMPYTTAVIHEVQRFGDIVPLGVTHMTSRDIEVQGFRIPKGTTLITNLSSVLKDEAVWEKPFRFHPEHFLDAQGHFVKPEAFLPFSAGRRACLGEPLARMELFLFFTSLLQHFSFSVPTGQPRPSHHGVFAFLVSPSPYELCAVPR
Procedure, shortened: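 Compounds were first tested in duplicate at 10 uM against recombinant enzyme produced in insect cells, with substrate turnover measured by fluorescence after 1 hour. Decreased signal, referenced to acetonitrile vehicle, was taken as reduced enzyme activity. Active chemicals went on to concentration-response testing.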

Measured: AC50

Sequence of Tumor necrosis factor (Homo sapiens) (P01375 whole entry, looked up): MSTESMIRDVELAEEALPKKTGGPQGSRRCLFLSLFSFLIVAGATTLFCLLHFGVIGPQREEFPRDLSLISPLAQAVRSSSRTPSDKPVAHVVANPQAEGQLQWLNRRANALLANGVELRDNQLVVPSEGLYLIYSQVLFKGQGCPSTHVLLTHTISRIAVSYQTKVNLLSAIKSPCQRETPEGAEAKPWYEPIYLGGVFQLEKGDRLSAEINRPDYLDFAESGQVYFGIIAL
Sequence of E-selectin (Homo sapiens) (P16581 whole entry, looked up): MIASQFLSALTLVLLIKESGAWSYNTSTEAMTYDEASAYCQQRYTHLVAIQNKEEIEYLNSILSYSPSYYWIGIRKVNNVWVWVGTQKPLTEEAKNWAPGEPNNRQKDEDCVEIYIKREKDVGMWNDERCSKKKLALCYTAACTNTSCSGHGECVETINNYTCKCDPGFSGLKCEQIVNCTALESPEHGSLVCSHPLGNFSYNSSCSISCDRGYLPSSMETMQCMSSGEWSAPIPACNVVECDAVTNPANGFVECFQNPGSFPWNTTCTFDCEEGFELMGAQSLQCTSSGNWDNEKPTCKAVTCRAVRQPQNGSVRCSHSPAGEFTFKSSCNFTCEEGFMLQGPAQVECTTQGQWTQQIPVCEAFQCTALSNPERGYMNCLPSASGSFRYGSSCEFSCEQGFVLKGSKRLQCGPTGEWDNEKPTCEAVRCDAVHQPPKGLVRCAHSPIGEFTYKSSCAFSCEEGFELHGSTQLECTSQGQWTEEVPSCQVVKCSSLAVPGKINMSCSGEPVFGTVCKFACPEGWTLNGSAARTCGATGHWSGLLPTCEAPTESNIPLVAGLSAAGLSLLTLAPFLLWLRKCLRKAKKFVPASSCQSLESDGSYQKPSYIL

c1ccc2occc2c1
not listed: [11] | [12] | [13]
inactive: all other assays above

O=C1CCCCC1
not listed: [11] | [12] | [13]
inactive: all other assays above

CCc1nc(N)nc(N)c1-c1ccc(Cl)cc1
not listed: [12] | [13]
inactive: all other assays above

CC(N)=O
not listed: [11] | [13]
inactive: all other assays above

Nc1nc(Cl)nc2c1ncn2[C@H]1C[C@H](O)[C@@H](CO)O1
inactive: [4] | CD38, CD38 (gene 952) | [6] | [8] | [12]
active: [1] 1080 nM | [2] 3370 nM | [3] 5400 nM | CD40, CD40 (gene 958) 1600 nM | CD69, CD69 (gene 969) 4310 nM | [5] 9320 nM | [7] 642 nM | [9] 147 nM | [10] 554 nM

CCCCCCCCCC[N+](C)(C)[O-]
active: [4] 35500 nM | [13] 2690 nM
not listed: [11] | [12]
inactive: all other assays above

O=C(O)CC(O)(CC(=O)O)C(=O)O
not listed: [11] | [12] | [13]
inactive: all other assays above
